As a reminder, the inhibition is the relative decrease from the control value, in per cent.

SMILES strings stand for the structures. A number with no mark means an inactive call. For some of these results: Potency and affinity values are given separately. Calls of active or inactive are those of the source. Unless noted, how the calls were made is not given here.

The nature of experiment [1]: antimalarial activity against Dd2 strain (AID 2302;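 active means growth inhibition above 50% at the single 2 µM test dose, taken to imply half-maximal potency below 2 µM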;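 further: 0% = DMSO untreated growth and 100% = chloroquine plus artemisinin killed control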). The settings on record: P. falciparum Dd2 in RBCs, LDH growth readout, 72 h; at 2 µM; hits give high values.
The nature of experiment [2]: HepG2 cytotoxicity, primary screen, cytotoxicity control for P. falciparum antimalarial project, cell-based, ATP luminescence (AID 2303;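 active means inhibition above 50%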;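 further: 0% = DMSO wells and 100% = digitonin-killed cells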). As to conditions: HepG2 viability, 24-48 h, at 10 µM, hits give high values.
Experiment [3] deals with L-lactate dehydrogenase (Plasmodium falciparum (isolate CDC / Honduras)) (UniProt Q27743). The experiment is described as follows: PfLDH activity inhibition – cell lysate, 3D7 strain, counter-screen for P. falciparum growth inhibition project (AID 2304).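 Further: 0% = vehicle and 100% = reference inhibitor.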 As to conditions: P. falciparum 3D7 crude extract, LDH APAD/NBT absorbance; at 2 µM; hits give high values.
Experiment [4] can be described thus: inhibition of 3D7 malaria parasite growth – strain 3D7 (AID 2306).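 Further: 0% = DMSO wells and 100% = chloroquine plus artemisinin control wells.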 As to conditions: P. falciparum 3D7 erythrocytic growth, LDH absorbance, 72 h; at 2 µM; hits give high values.
Experiment [5] has as its target Calcium-dependent protein kinase 1 (Plasmodium falciparum (isolate 3D7)) (UniProt P62344). The experiment is described as follows: PfCDPK1 kinase inhibitors, biochemical, TCAMS library (AID 1159585; cut-off not given, nearly all actives have IC50 up to about 0.98 µM;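 further: inhibitors leave more ATP so luminescence rises with inhibition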). The settings on record: recombinant PfCDPK1, Kinase-Glo ATP depletion luminescence.
The target in experiment [6] is Plasmodium falciparum protein kinase 6 (PK6, PF3D7_1337100) (UniProt Q8IDW1). The experiment is described as follows: PfPK6 kinase inhibitors, biochemical, TCAMS library (AID 1159586). The settings on record: recombinant PfPK6, Kinase-Glo ATP depletion luminescence. In general terms: Kinase-Glo measures the ATP left after a reaction by luminescence.
Experiment [7] concerns the target Protein kinase 7 (PK7), Plasmodium falciparum 3D7 (PF3D7_0213400) (UniProt Q7YTF7). Nature of the experiment: inhibition of Plasmodium PK7 catalytic activity – biochemical, TCAMS antimalarial set, Kinase-Glo luminescence (AID 1159587). The settings on record: recombinant PfPK7, Kinase-Glo ATP depletion luminescence.
In experiment [8] the target is Calcium-dependent protein kinase 4 (Plasmodium falciparum (isolate 3D7)) (UniProt Q8IBS5). Nature of the experiment: PfCDPK4 kinase inhibitors, biochemical, TCAMS library (AID 1159588; cut-off not given, nearly all actives have IC50 up to about 0.91 µM). As to conditions: recombinant PfCDPK4, Kinase-Glo ATP depletion luminescence.
Sequence of Calcium-dependent protein kinase 4 (Plasmodium falciparum (isolate 3D7)) (Q8IBS5 whole entry, looked up): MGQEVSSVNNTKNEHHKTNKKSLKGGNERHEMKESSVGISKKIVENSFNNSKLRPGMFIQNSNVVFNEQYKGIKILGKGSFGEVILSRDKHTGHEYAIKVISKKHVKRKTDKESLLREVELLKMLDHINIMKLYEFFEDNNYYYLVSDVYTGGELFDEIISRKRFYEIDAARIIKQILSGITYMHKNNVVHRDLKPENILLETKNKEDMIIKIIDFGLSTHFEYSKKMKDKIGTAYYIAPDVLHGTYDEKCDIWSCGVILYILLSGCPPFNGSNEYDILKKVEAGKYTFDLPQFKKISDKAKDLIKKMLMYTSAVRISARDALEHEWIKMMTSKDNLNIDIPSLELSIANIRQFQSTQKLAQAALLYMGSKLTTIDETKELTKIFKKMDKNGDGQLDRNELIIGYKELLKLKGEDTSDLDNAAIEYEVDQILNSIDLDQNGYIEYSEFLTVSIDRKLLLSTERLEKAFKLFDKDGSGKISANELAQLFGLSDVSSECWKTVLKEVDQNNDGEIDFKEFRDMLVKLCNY

Sequence of Calcium-dependent protein kinase 1 (Plasmodium falciparum (isolate 3D7)) (P62344 whole entry, looked up): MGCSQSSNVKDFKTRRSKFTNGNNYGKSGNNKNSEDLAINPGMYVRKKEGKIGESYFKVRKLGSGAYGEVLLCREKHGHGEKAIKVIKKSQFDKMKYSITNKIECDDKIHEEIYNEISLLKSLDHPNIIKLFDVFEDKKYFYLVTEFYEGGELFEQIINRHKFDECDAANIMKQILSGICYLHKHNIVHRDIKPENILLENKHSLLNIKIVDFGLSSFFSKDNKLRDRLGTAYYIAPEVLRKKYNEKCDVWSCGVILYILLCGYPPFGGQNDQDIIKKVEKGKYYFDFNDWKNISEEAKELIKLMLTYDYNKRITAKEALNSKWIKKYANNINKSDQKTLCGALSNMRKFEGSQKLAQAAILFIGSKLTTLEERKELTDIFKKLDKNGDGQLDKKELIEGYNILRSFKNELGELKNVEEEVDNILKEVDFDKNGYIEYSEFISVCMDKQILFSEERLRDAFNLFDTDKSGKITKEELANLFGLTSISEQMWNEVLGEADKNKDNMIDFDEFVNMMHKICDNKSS
Sequence of Protein kinase 7 (PK7), Plasmodium falciparum 3D7 (PF3D7_0213400) (Q7YTF7 1-343): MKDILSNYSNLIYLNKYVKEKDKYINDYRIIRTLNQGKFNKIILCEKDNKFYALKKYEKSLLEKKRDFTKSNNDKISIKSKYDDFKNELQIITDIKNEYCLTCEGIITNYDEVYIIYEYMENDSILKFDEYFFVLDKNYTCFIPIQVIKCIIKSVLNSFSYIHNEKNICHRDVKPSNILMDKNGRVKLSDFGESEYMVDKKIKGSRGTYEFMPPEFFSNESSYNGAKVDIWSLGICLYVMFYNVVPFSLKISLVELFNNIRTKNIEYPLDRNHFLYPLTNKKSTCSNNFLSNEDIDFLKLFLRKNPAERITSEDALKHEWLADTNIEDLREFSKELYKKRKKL
Sequence of L-lactate dehydrogenase (Plasmodium falciparum (isolate CDC / Honduras)) (Q27743 whole entry, looked up): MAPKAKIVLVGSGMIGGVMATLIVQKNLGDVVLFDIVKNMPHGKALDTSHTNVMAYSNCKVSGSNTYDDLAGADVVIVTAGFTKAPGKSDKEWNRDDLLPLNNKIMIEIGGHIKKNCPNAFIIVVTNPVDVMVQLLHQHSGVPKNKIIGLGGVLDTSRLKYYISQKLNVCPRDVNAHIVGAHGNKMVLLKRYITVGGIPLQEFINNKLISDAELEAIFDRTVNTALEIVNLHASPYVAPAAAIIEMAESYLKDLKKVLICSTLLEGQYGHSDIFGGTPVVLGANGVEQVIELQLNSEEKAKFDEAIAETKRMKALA
Sequence of Plasmodium falciparum protein kinase 6 (PK6, PF3D7_1337100) (Q8IDW1 1-305): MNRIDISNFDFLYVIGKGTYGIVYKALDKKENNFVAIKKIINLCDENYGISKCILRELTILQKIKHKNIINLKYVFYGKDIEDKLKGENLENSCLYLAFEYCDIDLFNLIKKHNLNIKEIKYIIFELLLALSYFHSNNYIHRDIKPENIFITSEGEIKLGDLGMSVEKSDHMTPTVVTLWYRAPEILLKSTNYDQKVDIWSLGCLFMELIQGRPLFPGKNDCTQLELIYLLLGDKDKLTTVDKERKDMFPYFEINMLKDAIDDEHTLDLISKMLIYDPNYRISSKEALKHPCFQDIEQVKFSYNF

Consider `Cc1cccc2[nH]c(-c3ccc(-c4ccc(CN5CCN(c6cnccn6)CC5)cc4)s3)nc12`, for which the values for the growth inhibition in experiment [1] and in experiment [4] were 42% and 94% (active), respectively. The inhibition in experiment [2] is 11%; in experiment [3], -6%. Besides, the result in experiment [5], in experiment [6], in experiment [7] and in experiment [8] was inactive.
Regarding `Cc1cc(-c2cccc(CNC3CCN(C)CC3)c2)ccc1S(=O)(=O)NC1CCC1`, the results for the growth inhibition in experiment [1] and in experiment [4] were 96% (active) and 101% (active), respectively. The inhibition in experiment [2] was 33%; in experiment [3], 3%. The outcome in experiment [5], in experiment [6], in experiment [7] and in experiment [8] was inactive.
As to `Cc1ccc2nc(-c3cc(-c4ccc(CO)cc4)cnc3N)[nH]c2c1`, the growth inhibition in experiment [1] is 6%; in experiment [4], 95% (active). Also, the inhibition in experiment [2] was 52% (active); in experiment [3], 9%. The result in experiment [5], in experiment [6], in experiment [7] and in experiment [8] was inactive.
On to `Cc1cccc2[nH]c(-c3cccc(-c4ccc(NC(=O)COC(C)C)cc4)c3)nc12`, for which the growth inhibition in experiment [1] was 11%; in experiment [4], 82% (active). In addition, the inhibition in experiment [2] is -4%; in experiment [3] it was 7%. In addition, the outcome in experiment [5], in experiment [6], in experiment [7] and in experiment [8] was inactive.
In the case of `CNCCNCc1ccc(-c2ccc(-c3nc4c(C)cccc4[nH]3)cc2)cc1`, the growth inhibition in experiment [1] was 79% (active); in experiment [4], 96% (active). The results for the inhibition in experiment [2] and in experiment [3] were 19% and -5%, respectively. The outcome in experiment [5], in experiment [6], in experiment [7] and in experiment [8] was inactive.
In the case of `O=C(NC1CC1)c1ccc(N2CCCCN2CCc2ccccc2)c(C(F)(F)F)c1`, the growth inhibition in experiment [1] was 84% (active); in experiment [4], 98% (active). Moreover, the figures for the inhibition in experiment [2] and in experiment [3] were -9% and -4%, respectively. Further, the outcome in experiment [5], in experiment [6], in experiment [7] and in experiment [8] was inactive.
Consider `CCOC(=O)c1c(C)n(-c2ccccc2)c2ccc(OC(=O)COc3ccc(Cl)cc3Cl)cc12`, for which the growth inhibition was 87% (active) in experiment [1] and 99% (active) in experiment [4]. Also, the results for the inhibition in experiment [2] and in experiment [3] were 11% and 3%, respectively. The result in experiment [5], in experiment [6], in experiment [7] and in experiment [8] was inactive.
Take `Cc1cc(NN=Cc2ccccc2F)c2cccc(C)c2n1`: the results for the growth inhibition in experiment [1] and in experiment [4] were 14% and 102% (active), respectively. The inhibition in experiment [2] was 7%; in experiment [3], -2%. Moreover, the result in experiment [5], in experiment [6], in experiment [7] and in experiment [8] was inactive.
With `COC(=O)Nc1cc(C(F)(F)F)ccc1N1CCCC(NS(=O)(=O)c2ccc(C(C)(C)C)cc2)C1` (stereo not given), the growth inhibition was 90% (active) in experiment [1] and 97% (active) in experiment [4]. Also, the inhibition in experiment [2] is -8%; in experiment [3], -5%. The result in experiment [5], in experiment [6], in experiment [7] and in experiment [8] was inactive.
As to `COc1ccc(Cl)cc1NC(=O)CN(C)C(=O)c1cnn(-c2ccccc2)n1`, the growth inhibition in experiment [1] is 99% (active); in experiment [4], 102% (active). For the same compound, the inhibition in experiment [2] is -6%; in experiment [3] it was -2%. The result in experiment [5], in experiment [6], in experiment [7] and in experiment [8] was inactive.
With `O=C(NCCCN1CCN(c2cccc(Cl)c2)CC1)c1ccc(-c2nc3cc(Cl)c(Cl)cc3[nH]2)cc1`, the growth inhibition in experiment [1] is 95% (active); in experiment [4] it was 98% (active). In addition, the inhibition in experiment [2] is 3%; in experiment [3] it was -1%. The outcome in experiment [5], in experiment [6], in experiment [7] and in experiment [8] was inactive.
`COc1ccc(OCCCN2CCCCC2)cc1S(=O)(=O)c1ccc(OCc2ccc(C(F)(F)F)cc2)cc1`: the values for the growth inhibition in experiment [1] and in experiment [4] were 8% and 94% (active), respectively. Besides, the values for the inhibition in experiment [2] and in experiment [3] were 52% (active) and -2%, respectively. Moreover, the result in experiment [5], in experiment [6], in experiment [7] and in experiment [8] was inactive.
`COc1ccc2nccc(NN=Cc3ccccc3F)c2c1`: the values for the growth inhibition in experiment [1] and in experiment [4] were 98% (active) and 103% (active), respectively. Moreover, the inhibition in experiment [2] was 23%; in experiment [3] it was -2%. Also, the result in experiment [5], in experiment [6], in experiment [7] and in experiment [8] was inactive.
With `CCNc1cc(C(=O)N[C@@H](Cc2ccco2)[C@H](O)CNC2CCCCC2)cc(N2CCCCS2(=O)=O)c1`, the growth inhibition in experiment [1] is 57% (active); in experiment [4], 91% (active). The results for the inhibition in experiment [2] and in experiment [3] were 14% and 3%, respectively. Further, the result in experiment [5], in experiment [6], in experiment [7] and in experiment [8] was inactive.
Consider `Cc1cc(-c2cnc(N)c(-c3ccc(N4CCN(C)CC4)nc3)c2)cc(C)c1O`, for which the growth inhibition in experiment [1] was 33%; in experiment [4] it was 91% (active). For the same compound, the inhibition was -12% in experiment [2] and 7% in experiment [3]. Also, the result in experiment [5], in experiment [6], in experiment [7] and in experiment [8] was inactive.
Consider `O=C(Nc1cccc(Cl)c1Cl)Nc1ccnc2ccccc12`, for which the growth inhibition is 47% in experiment [1] and 100% (active) in experiment [4]. The inhibition was 31% in experiment [2] and 4% in experiment [3]. Also, the outcome in experiment [5], in experiment [6], in experiment [7] and in experiment [8] was inactive.
`Cc1cc(NCC(C)C)c2[nH]nc(-c3ccccc3)c2n1`: the growth inhibition in experiment [1] is 30%; in experiment [4] it was 99% (active). Besides, the inhibition in experiment [2] is 9%; in experiment [3], 2%. For the same compound, the outcome in experiment [5], in experiment [6], in experiment [7] and in experiment [8] was inactive.
`CCOCc1cn(CC(=O)c2ccc(-c3ccccc3)cc2)c(C)nc1=N`: the growth inhibition in experiment [1] is 72% (active); in experiment [4] it was 93% (active). The figures for the inhibition in experiment [2] and in experiment [3] were 13% and 5%, respectively. Moreover, the result in experiment [5], in experiment [6], in experiment [7] and in experiment [8] was inactive.
On to `CCN(CC)CCN(Cc1ccc(-c2ccc(C(F)(F)F)cc2)cc1)C(=O)Cn1c(CCc2ccc(F)c(F)c2)cc(=O)c2ccccc21`, for which the growth inhibition in experiment [1] is 26%; in experiment [4], 95% (active). For the same compound, the inhibition in experiment [2] was 23%; in experiment [3] it was -1%. Further, the result in experiment [5], in experiment [6], in experiment [7] and in experiment [8] was inactive.
Regarding `Nc1nc2c(ncn2OC[C@H](CO)OCP(=O)(O)O)c(=O)[nH]1`, the growth inhibition in experiment [1] is 61% (active); in experiment [4] it was 94% (active). Besides, the results for the inhibition in experiment [2] and in experiment [3] were 5% and -4%, respectively. In addition, the outcome in experiment [5], in experiment [6], in experiment [7] and in experiment [8] was inactive.

Values taken from PubChem BioAssay.
